Active and inactive are the calls of the source.
Key:
[1] = system: XIP peptide (Xip251-270) binding; assay: small-molecule binders of XIP peptide, primary screen, biochemical, small-molecule microarray, fluorescence 635/667 nm, 0.1 µg/mL protein (AID 1182); conditions: fluorescent protein binding, 635 nm, higher = more signal, called active from +8 up or from −8 down
XIP peptide (Xip251-270) = assay: small-molecule binders of XIP peptide, primary screen, biochemical, small-molecule microarray, fluorescence 635/667 nm, 0.5 µg/mL protein (AID 1183); conditions: small-molecule microarray binding, fluorescence 635 nm; higher = more signal
[2] = Plasmodium falciparum growth inhibition, primary screen, strain 3D7, DAPI fluorescence, 100 nL (AID 1184);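 also: parasites grown inside human red blood cells in medium with human serum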; conditions: P. falciparum 3D7 growth, 3 d, higher = more signal
[3] = molecular target: Homeobox protein Hox-A13 (Mus musculus) (UniProt Q62424); assay: inhibitors of HoxA13-DNA binding, primary screen, biochemical, fluorescence polarization, labeled oligonucleotide (AID 1185); conditions: 15 min, higher = more signal, called active from +8 up or from −8 down
Sequence of Homeobox protein Hox-A13 (Mus musculus) (Q62424 whole entry, looked up): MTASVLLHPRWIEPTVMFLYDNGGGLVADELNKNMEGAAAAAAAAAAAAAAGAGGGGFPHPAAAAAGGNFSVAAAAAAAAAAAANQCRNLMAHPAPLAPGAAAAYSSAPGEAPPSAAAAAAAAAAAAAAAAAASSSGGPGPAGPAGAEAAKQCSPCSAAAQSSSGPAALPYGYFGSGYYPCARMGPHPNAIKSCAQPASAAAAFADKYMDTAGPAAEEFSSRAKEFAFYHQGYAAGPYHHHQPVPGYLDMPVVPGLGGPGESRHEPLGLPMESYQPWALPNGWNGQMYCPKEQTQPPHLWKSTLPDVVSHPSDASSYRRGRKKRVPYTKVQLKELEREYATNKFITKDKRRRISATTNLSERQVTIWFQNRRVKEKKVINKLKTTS

CCOC(=O)[C@H](CC(C)C)NC(=O)CCC1CC(OC(=O)NCCc2ccc(F)cc2)CC2(CCCC(COC(=O)NCc3cccc4ccccc34)O2)O1 (some centres not stated)
composite z-score [1]: -0.008 (inactive) | composite z-score (XIP peptide (Xip251-270)): 0.24 | z-score [2]: -1.48 | z-score [3]: -5.81 (inactive)

CCN1C(=O)[C@H]2[C@H]3[C@H](O)[C@H](O)CC(=NOCC[C@@H]4C=C[C@H](OC(C)=O)[C@@H](COC(C)=O)O4)[C@@H]3CC[C@H]2C1=O
composite z-score [1]: 0.607 (inactive) | composite z-score (XIP peptide (Xip251-270)): 0.529 | z-score [2]: 0.145 | z-score [3]: -1.8 (inactive)

CO[C@@H]1COC(=O)[C@H](CCSC)NC(=O)CC=C[C@@H](C)COC(=O)[C@@H]2CCCN2C(=O)CC=C[C@H]1C
composite z-score [1]: 0.665 (inactive) | composite z-score (XIP peptide (Xip251-270)): 0.352 | z-score [2]: -0.494 | z-score [3]: 0.213 (inactive)

COC(=O)[C@@H]1CC[C@H](C)[C@@H](c2ccc(Br)cc2)N1C[C@H](O)CN=[N+]=[N-]
composite z-score [1]: 1.12 (inactive) | composite z-score (XIP peptide (Xip251-270)): -0.135 | z-score [2]: -0.637 | z-score [3]: -2.93 (inactive)

COCCNC(=O)OCC1CCCC2(CC(OC(=O)NCc3cccc4ccccc34)CC(CCC(=O)N[C@@H](C)C(=O)OC)O2)O1 (some centres not stated)
composite z-score [1]: 0.505 (inactive) | composite z-score (XIP peptide (Xip251-270)): 0.588 | z-score [2]: -1.85 | z-score [3]: -3.88 (inactive)

CCC1=NOC(CCC2CC(OC(=O)NCc3cccc4c3OCO4)CC3(CCCC(COC(=O)NCCc4ccc(Cl)cc4)O3)O2)C1 (configuration not stated)
composite z-score [1]: 0.214 (inactive) | composite z-score (XIP peptide (Xip251-270)): 0.855 | z-score [2]: -0.184 | z-score [3]: -2.58 (inactive)

CC(=O)OC[C@H]1O[C@@H](ON=C2[C@H]3CCn4c(=O)n(-c5ccccc5)c(=O)n4[C@H]3[C@H](O)[C@@H]3O[C@H]23)[C@H](OC(C)=O)[C@@H](OC(C)=O)[C@@H]1OC(C)=O
composite z-score [1]: -0.455 (inactive) | composite z-score (XIP peptide (Xip251-270)): 0.292 | z-score [2]: -0.541 | z-score [3]: -4.07 (inactive)

CCOC(=O)[C@H](Cc1ccccc1)NC(=O)CCC1CC(OC(=O)NCCc2ccc(F)cc2)CC2(CCCC(COC(=O)NCCC(C)C)O2)O1 (some centres not stated)
composite z-score [1]: 0.162 (inactive) | composite z-score (XIP peptide (Xip251-270)): 0.657 | z-score [2]: -1.66 | z-score [3]: -4.45 (inactive)

COc1ccc(COC(=O)NN=C2C[C@@H](O)[C@@H](O)[C@@H]3[C@@H]4C(=O)N([C@@H](C)c5ccccc5)C(=O)[C@@H]4CC[C@@H]23)cc1
composite z-score [1]: -0.216 (inactive) | composite z-score (XIP peptide (Xip251-270)): 0.0452 | z-score [2]: -0.503 | z-score [3]: -2.18 (inactive)

C=CC[C@@H]1C=C[C@H](ON=C2C[C@@H](O)[C@@H](O)[C@@H]3[C@@H]4C(=O)N(CC)C(=O)[C@@H]4CC[C@@H]23)[C@@H](CO)O1
composite z-score [1]: -0.192 (inactive) | composite z-score (XIP peptide (Xip251-270)): -1.06 | z-score [2]: -0.689 | z-score [3]: 0.0713 (inactive)

CCN1C(=O)[C@H]2[C@H]3[C@H](O)[C@H](O)CC(=NO[C@@H]4O[C@H](COC(C)=O)[C@@H](OC(C)=O)[C@H](OC(C)=O)[C@H]4OC(C)=O)[C@@H]3CC[C@H]2C1=O
composite z-score [1]: 0.369 (inactive) | composite z-score (XIP peptide (Xip251-270)): -0.191 | z-score [2]: 1.87 | z-score [3]: -1.75 (inactive)

C=CC[C@@H]1C=C[C@H](ON=C(C)CCN2CCCc3nc(C)c(C)cc32)[C@@H](CO)O1
composite z-score [1]: 1.59 (inactive) | composite z-score (XIP peptide (Xip251-270)): 0.241 | z-score [2]: -2.16 | z-score [3]: -7.32 (inactive)

COc1ccc(COC(=O)NN=C2C[C@@H](O)[C@@H](O)[C@@H]3[C@@H]4C(=O)N([C@@H](C)c5ccccc5)C(=O)[C@@H]4CC[C@H]23)cc1
composite z-score [1]: -0.153 (inactive) | composite z-score (XIP peptide (Xip251-270)): -0.273 | z-score [2]: -0.981 | z-score [3]: -3.73 (inactive)

O=C1C2=CC[C@H]3C(=O)N(c4ccc(F)cc4F)C(=O)[C@H]3[C@H]2[C@H](O)[C@@H]2O[C@H]12
composite z-score [1]: -0.196 (inactive) | composite z-score (XIP peptide (Xip251-270)): 0.167 | z-score [2]: 0.569 | z-score [3]: -0.318 (inactive)

CC(C)[C@@H](OCc1ccccc1)[C@H](C)CON=C1[C@H]2CCn3c(=O)n(-c4ccccc4)c(=O)n3[C@H]2[C@H](O)[C@@H]2O[C@H]12
composite z-score [1]: -0.874 (inactive) | composite z-score (XIP peptide (Xip251-270)): 0.199 | z-score [2]: -2 | z-score [3]: -5.16 (inactive)

O=C1C[C@@H](O)[C@@H](O)[C@@H]2[C@@H]3C(=O)N(Cc4ccccc4)C(=O)[C@@H]3CC[C@H]12
composite z-score [1]: -0.317 (inactive) | composite z-score (XIP peptide (Xip251-270)): 0.502 | z-score [2]: -0.331 | z-score [3]: -1.12 (inactive)

CCc1cc2c(nc1CC)CCN(CCC(C)=NO[C@@H]1O[C@H](COC(C)=O)[C@@H](OC(C)=O)[C@H](OC(C)=O)[C@H]1OC(C)=O)C2
composite z-score [1]: 2.93 (inactive) | composite z-score (XIP peptide (Xip251-270)): 0.719 | z-score [2]: -1.62 | z-score [3]: -4.79 (inactive)

CO[C@H]1C[C@@H]2C[C@H](O)CC(CC(=O)O[C@@H](C=CCC(C)C)C[C@@H]3CC[C@H](C)[C@@H](C1)O3)O2
composite z-score [1]: -0.199 (inactive) | composite z-score (XIP peptide (Xip251-270)): 0.142 | z-score [2]: -0.825 | z-score [3]: -0.952 (inactive)

Reference: PubChem BioAssay
